In all, about 1,200 compounds went through this assay and about 150 (12%) were called active.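 How the source made its calls: active means ratio at least 3 SD above the weak peptide control, stable starting fluorescence, no direct agonism earlier; inactive means the rest.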 Many of the other results were omitted from the sample, so actives are more common in it than they were.
target: Mas-related G-protein coupled receptor member X1 (Homo sapiens) (UniProt Q96LB2); test: MrgX1 positive allosteric modulators, duplicate retest, confirmation, HEK293 cells, Fluo-4 calcium flux (AID 602413); settings: MrgX1-HEK293, Fluo-4 calcium fluorescence, FDSS; at 10 µM; active compounds read high;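 further: compound followed by low BAM8-22 agonist challenge near EC20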
Sequence (Q96LB2 whole entry, looked up): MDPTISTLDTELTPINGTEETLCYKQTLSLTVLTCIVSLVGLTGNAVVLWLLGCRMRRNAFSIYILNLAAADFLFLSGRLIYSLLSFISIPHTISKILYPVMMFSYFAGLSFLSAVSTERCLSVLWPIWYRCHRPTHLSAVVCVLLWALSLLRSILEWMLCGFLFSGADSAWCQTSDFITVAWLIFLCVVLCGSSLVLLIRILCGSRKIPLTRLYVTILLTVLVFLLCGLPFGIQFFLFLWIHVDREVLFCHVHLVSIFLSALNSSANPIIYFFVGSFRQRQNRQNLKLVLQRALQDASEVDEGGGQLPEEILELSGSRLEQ

SMILES	activation (ratio percentage)
C=CCN1C(=O)C2(C(C(=O)OCC)=C(N)Oc3c2c(=O)oc2ccccc32)c2ccccc21 (stereo unspecified)	29.5% (active)

From PubChem BioAssay AID602413 (Johns Hopkins Ion Channel Center, 2012)
